# Screens deposited in PubChem by National Center for Advancing Translational Sciences (NCATS).
# Rows were chosen to be rich in hits. Some 9.2% of all compounds tested hit in one or more screens of this group.
# NPC1 prom act – activators of NPC1 promoter | actives 2.4% (n = 320,000) | AID 485313 | Huh7 NPC1 promoter luciferase reporter, 24 h | Potency, µM (top dose mostly 9.22 µM), for inactives: top-dose activation, most hits filed as activators; further: % of control where 0% means no effect; nearly all actives have a fitted effect of over 60% in size
#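 Luciferase expression driven by the NPC1 promoter was measured in stably transfected Huh7 cells after a 24 h compound incubation, using a luciferase reagent and a luminescence read.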
# Rab9 promoter act – activates the Rab9 promoter; actives 2.8% (n = 320,000); Huh7 Rab9 promoter-luciferase reporter, luminescence, 24 h; Potency, µM (series often up to 9.22 µM), inactives show top-dose activation, negative = inhibition, usual class: activators; further: % of control where 0% means no effect; nearly all actives have a fitted effect of over 60% in size
#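 Huh7 cells stably carrying a Rab9 promoter-luciferase reporter, 1500 cells per well in OP-MEM I with 10% FBS, treated with compound 24 hours at 37C. Luciferase activity read by luminescence after 10 minutes with Amplite reagent.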
# ELG1 repair inh – inhibitors of ELG1-dependent DNA repair in HEK293T cells | HEK293T ELG1-luciferase reporter, luminescence, 16 h; DNA damage induced by 5-fluorouridine | actives 2.3% (n = 330,000) | Potency, µM (highest dose often 46.1 µM), for inactives: at the highest dose activity change, negative = inhibition, actives largely listed as inhibitors; further: on the % scale 0 is the no-effect control and ±100 the full control effect; nearly all actives have a fitted effect of over 55% in size
#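 5-Fluorouridine DNA damage + compound/DMSO, 2,000 cells/well, 16 h, 37 °C/5% CO2. ONE-Glo, 30 min RT, luminescence. Readout = decrease in reporter signal.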
# FLuc modulator – inhibits or activates purified firefly luciferase, miR-21 counter-screen; Potency, µM (highest dose often 57.5 µM), inactives show top-dose activity change, negative = inhibition, usual class: inhibitors; P08659; purified FLuc, Km substrates, luminescence inhibition; actives 6.9% (n = 360,000);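 further: plate controls were vehicle for no effect and reference inhibitor for full effect; nearly all actives have a fitted effect of over 55% in size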
# Target sequence (P08659 whole entry, looked up): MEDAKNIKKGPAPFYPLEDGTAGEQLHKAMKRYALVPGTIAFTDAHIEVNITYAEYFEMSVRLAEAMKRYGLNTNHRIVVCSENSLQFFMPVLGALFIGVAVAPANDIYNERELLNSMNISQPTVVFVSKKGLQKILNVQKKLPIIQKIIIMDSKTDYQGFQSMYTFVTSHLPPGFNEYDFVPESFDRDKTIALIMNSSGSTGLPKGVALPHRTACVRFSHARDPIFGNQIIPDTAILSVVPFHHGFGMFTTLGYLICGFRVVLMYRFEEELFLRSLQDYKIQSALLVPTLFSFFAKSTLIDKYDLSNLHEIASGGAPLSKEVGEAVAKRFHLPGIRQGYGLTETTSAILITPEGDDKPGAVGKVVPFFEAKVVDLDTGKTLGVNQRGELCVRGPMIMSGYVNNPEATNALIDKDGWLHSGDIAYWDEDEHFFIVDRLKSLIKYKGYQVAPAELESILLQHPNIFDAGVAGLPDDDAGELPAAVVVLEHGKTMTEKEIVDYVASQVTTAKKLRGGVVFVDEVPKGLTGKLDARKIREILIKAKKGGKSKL
#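 Purified P. pyralis luciferase (10nM final) with 10uM D-luciferin and 10uM ATP (Km levels) in 50mM Tris acetate pH 7.5, 10mM Mg acetate, 0.01% Tween-20, 0.05% BSA; qHTS 6-point titration, ~60 µM downward; luminescence read.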
# SMN2 splice up – increases expression of the SMN2 splice variant. HEK293 SMN2-luciferase splicing reporter, luminescence, 30-36 h. Potency, µM (doses to about 46.1 µM), without a hit: at the top dose activity change, positive = activation, hits mostly activators. actives 2.8% (n = 210,000). AID 1458; further: % of control where 0% means no effect; nearly all actives have a fitted effect of over 55% in size
#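 HEK293 cells carry an SMN2 […]–luciferase reporter in which exon 7 inclusion puts luciferase in frame. Cells were plated 10-12 h before compound addition, then incubated 30-36 h at 37C. ONE-Glo luminescence was read; sodium butyrate at 4.5 mM final served as control.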
# ELG1 genotoxic – induces genotoxicity in HEK293T cells with luciferase-tagged ELG1; actives 1.3% (n = 330,000); AID 504466; Potency, µM (highest dose often 46 µM), for inactives: top-dose activity change, positive = activation, hits mostly activators; HEK293T ELG1-luciferase reporter, luminescence, 16 h; further: % of control where 0% means no effect; nearly all actives have a fitted effect of over 60% in size
#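 Step 1: seed 2,000 HEK293T ELG1-luciferase cells per well. Step 2: add compound or DMSO, incubate 16 hr at 37 °C. Step 3: ONE-Glo, 30 min at room temperature, read luminescence.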
# * hit, by the source's call; ? = inconclusive; / = no result shown. The call rests on the fitted dose curve; in most records, active means well fitted curve in the direction sought with a large enough effect; inconclusive means small, poorly fitted or top-dose-only effect, or another doubt; inactive means no such curve, though single readings can be large; an effect the other way counts as inactive or inconclusive. Potency means the concentration at half of the fitted maximal effect.
SMILES,NPC1 prom act,Rab9 promoter act,ELG1 repair inh,FLuc modulator,SMN2 splice up,ELG1 genotoxic
O=C(O)c1ccc(NC(=S)NC(=O)c2ccc(-c3ccccc3)cc2)cc1,21%,?,?,6µM*,0%,14%
Cc1ccc2c(CN3CCC(C)CC3)cc(=O)oc2c1C,?,?,?,17µM*,/,?
O=C(NNc1cccc(Cl)n1)Nc1ccccc1F,0%,-4%,17%,-4%,8%,5%
Cc1cc(C)n2nc(-c3ccsc3-n3c(C)ccc3C)cc2n1,-1%,5%,-6%,-2%,6%,5%
COc1cc2c(cc1OC)CN(c1nc(CN3CCOCC3)nc3sc4c(c13)CCC(C)C4)CC2 (stereo unspecified),1%,-1%,7.3µM*,-1%,14%,-12%
COC1=C(Nc2ccc(O)cc2)C(=O)c2ccccc2C1=O,13%,3%,-15%,?,-18%,1%
COc1ccc(/C=N/NC(=O)Cc2ccc(Cl)cc2)cc1OC,1%,-1%,-2%,-16%,-3%,?
CCc1c(C(=O)Nc2ccc(OC)cc2)[nH]c(C)c1C(C)=O,14%,21%,?,?,22µM*,3%
Cc1ccc(N(C)C(=O)C2CCCN(c3ncnc4c3nc3n4CCCCC3)C2)cc1C (stereo unspecified),/,/,/,-14%,/,/
CCC(C)(C)C1CCC2(CC1)NC(=O)N(CC(=O)NCCc1c[nH]c3ccccc13)C2=O (stereo unspecified),-6%,0%,-17%,8%,/,-9%
Cc1nn(-c2ccc(F)cc2)c(-n2cccc2)c1C(=O)N1CCN(c2ccccc2F)CC1,/,/,/,-10%,/,/
CC(CC(F)(F)F)N1CCC(n2nccc2NC(=O)CCOc2ccccc2)CC1 (stereo unspecified),2%,-7%,-7%,1%,/,0%
COc1ccc(-c2cc3c(nn2)-c2ccccc2C3=O)cc1,?,0.1µM*,?,0.17µM*,1.1µM*,-8%
O=C(Nc1ccc2c(c1)OCO2)c1cccc(Cl)c1,3.2µM*,2.2µM*,?,9.5µM*,16µM*,?
COc1ccc(C(=O)/C=C/c2ccc(F)cc2)c(OC(=O)c2ccc([N+](=O)[O-])cc2)c1,12%,-2%,?,9.5µM*,4%,?
C[C@@H]1CN([C@@H](C)CO)C(=O)c2cc(NS(=O)(=O)c3ccc(Cl)cc3)ccc2O[C@H]1CN(C)Cc1ccncc1,/,/,-2%,/,/,-3%
N#CN(Cc1ccccc1)Cc1ccccc1,0%,-3%,-7%,-1%,/,0%
O=C(Nc1ccccc1F)Nc1cccc2ccc(O)cc12,19%,?,13µM*,17µM*,/,0%
CN1CCN(c2nc(-c3ccccc3)nc(-c3ccccc3)c2C#N)CC1,-9%,-31%,?,-2%,-17%,-14%
CCOc1ccc(-n2c(C)c(C(C)=O)c3cc(OC(C)=O)ccc32)cc1,1%,-3%,6.5µM*,3%,/,-20%
Cc1cc(OCc2cc(C(=O)N(C)C3CCOC3)no2)cc(C)c1Cl (stereo unspecified),3.2µM*,1.8µM*,?,6µM*,/,?
Clc1ccccc1/C=C/c1ccnc2ccccc12,14%,17%,?,19µM*,/,4%
COc1ccc(NC(=O)CN(c2ccccc2)S(=O)(=O)N(C)C)cc1OC,2%,-1%,0%,2%,1µM*,-7%
COc1cccc(OCc2cc(C(=O)N3CCN(C(C)=O)CC3)no2)c1,?,3.2µM*,?,?,/,?
Cc1noc(C)c1COC(=O)c1ccc(N(C)C)cc1,0%,2%,?,?,45%,11%
COc1ccc(Nc2ncccc2C(=O)O)cc1,?,?,?,15µM*,-7%,15µM*
CCNc1ncnc2c1nnn2C,/,/,/,-3%,/,/
